Calls of active or inactive are those of the source. The call rests on the fitted dose curve; in most records, active means well fitted curve in the direction sought with a large enough effect in the repeat runs; inconclusive means weak or mixed curves; inactive means flat fitted curve, though single readings scatter.
Assay: qHTS assay to test for compound auto fluorescence at 535 nm (green) in HepG2 cells (AID 720675)
Details: green autofluorescence 485/535 nm, 1 h; series mostly up to 91.3 µM
Source text: National Center for Advancing Translational Sciences [NCATS]
NIH Chemical Genomics Center [NCGC]
U.S. Environmental Protection Agency [EPA]
National Institutes of Environmental Health Sciences [NIEHS]
National Toxicology Program [NTP]
U.S. Food and Drug Administration [FDA]
Compound auto fluorescence often interferes with screening of the compound library against various biological targets and signaling pathways. Some of these compounds may have fluorophoric properties. Such properties may interfere with the assay outputs resulting in false positives and/or negatives. To decrease such complications and ensure the compound activities are relevant in terms of biological response, the Tox21 10K compound library was screened for auto fluorescence.
From the fluorophores used as reporter signals in our screening assays, the auto fluorescence equivalencies of compounds against three fluorophores have been evaluated: Triamterene, Fluorescein and Rose Bengal sodium for blue, green and red fluorescence, respectively. The fluorescence intensities were measured using Excitation/Emission wavelengths at 405/460nm, 485/535nm and 540/590nm for blue, green and red labels, respectively. This assay includes the green fluorescence data.
Tox21 Assay Protocol Summary:
2,000 HepG2 cells in 5 uL of culture medium (MEM containing 10% FBS) per well were dispensed into black wall/clear bottom 1536-well plates using a Multidrop Combi Dispenser (ThermoFisher Scientific, Waltham, MA). The assay plates were incubated overnight at 37 C to allow cell attachment to the well bottom, followed by the transfer of 23 nL compound or DMSO vehicle by a pintool work station (Kalypsys , San Diego, CA). After the assay plates were incubated for 1 hr at 37 C and 5% CO2, fluorescence intensities in the assay plates were measured by an Envision (PerkinElmer, Shelton, CT) plate reader using three labels for measuring blue, green and red fluorescence at […] 460, 535 and 590 nm respectively.

Row | SMILES | outcome
1 | CCOC(=O)c1ccccc1N | inactive
2 | COP(=S)(OC)SCn1nnc2ccccc2c1=O | inactive
3 | O=C(O)c1nn(Cc2ccc(Cl)cc2Cl)c2ccccc12 | inactive
4 | Cl | inactive
5 | O=P(OCCCl)(OCCCl)OCCCl | inactive
6 | CC(C)(c1ccc(OCC2CO2)cc1)c1ccc(OCC2CO2)cc1 (stereo not given) | inactive
7 | OCCOCCO | inactive
8 | N#Cc1c(Cl)c(Cl)c(Cl)c(C#N)c1Cl | inactive
9 | CCN(CC)C(=O)C(C)Oc1cccc2ccccc12 (stereo not given) | inactive
10 | O=C1Nc2ccc(Cl)cc2C(c2ccccc2)=NC1O (stereo not given) | inactive
11 | C=CC(Cl)CCl (stereo not given) | inactive
12 | Clc1cccc(C(Cl)(Cl)Cl)n1 | inactive
13 | CCCCCCCC[N+](C)(CCCCCCCC)CCCCCCCC | inactive
14 | CC(C)CON=O | inactive
15 | O=NN(c1ccccc1)c1ccccc1 | inactive
16 | COP(=O)(NC(C)=O)SC (stereo not given) | inactive
17 | C[C@]12CC[C@H]3[C@@H](CCC4=CC(=O)CC[C@@H]43)[C@@H]1CC[C@@H]2O | inactive
18 | CCOP(=O)(O)OCC (tested in a mixture with another compound) | inactive
19 | CC1(C)Cc2cccc(O)c2O1 | inactive
20 | ClCC(Cl)CCl | inactive

Row | SMILES | outcome
21 | CCC[CH2][Sn]([Cl])([Cl])[CH2]CCC | inactive
22 | NC(=O)CN1CCCC1=O | inactive
23 | CC(C)(O)C(=O)Nc1ccc([N+](=O)[O-])c(C(F)(F)F)c1 | inactive
24 | Cc1cccc(N=Nc2ccc(N(C)C)cc2)c1 | inactive
25 | CC(C)Nc1nc(Cl)nc(NC(C)C)n1 | inactive
26 | CCCCC(C#N)(Cn1cncn1)c1ccc(Cl)cc1 (stereo not given) | inactive
27 | CC(O)CN(CC(C)O)CC(C)O (stereo not given) | inactive
28 | O=C1CCCO1 | inactive
29 | COC(=O)Nc1nc2ccccc2[nH]1 | inactive
30 | CCCCSP(=O)(SCCCC)SCCCC | inactive
31 | Cc1ccc(N=CN(C)C=Nc2ccc(C)cc2C)c(C)c1 | inactive
32 | CCOS(=O)(=O)OCC | inactive
33 | CC(C)Nc1ccc(Nc2ccccc2)cc1 | inactive
34 | O=[N+]([O-])/N=C1\NCCN1Cc1ccc(Cl)nc1 | inactive
35 | O=[N+]([O-])c1ccc(Nc2ccccc2)cc1 | inactive
36 | CC(C)=CC1C(C(=O)OCc2cccc(Oc3ccccc3)c2)C1(C)C (stereo not given) | inactive
37 | CC(C)COC(=O)c1ccccc1C(=O)OCC(C)C | inactive
38 | C=C(C)C#N | inactive
39 | CCOP(=S)(OCC)OP(=S)(OCC)OCC | inactive
40 | COc1ccc(O)c(C(C)(C)C)c1 | inactive

Reference: PubChem BioAssay (Tox21)
